Data taken from PubChem BioAssay (NCI).
“And” between values parts separate entries of the source, which are not always exact repeats. Identical values can stand only once. This is part of a sample that, as a whole, favours compounds with a hit. Of some 83,000 tested, about 20% had one in any assay.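 96-well plates, one dose, 48 hours. Percent growth reported; active if below 10.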

What was measured:
Experiment in all cases: NCI-60 one-dose screen, 48 h (100 = growth as untreated, 0 = no growth, -100 = all killed)
Conditions in all cases: 10 µM unless noted
[1] = tested on: SR leukemia
[2] = tested on: RPMI-8226 leukemia
[3] = tested on: OVCAR-8 ovarian
[4] = tested on: OVCAR-5 ovarian
[5] = tested on: OVCAR-4 ovarian
[6] = tested on: IGROV1 ovarian
[7] = tested on: OVCAR-3 ovarian
[8] = tested on: HS 578T breast
[9] = tested on: NCI/ADR-RES ovarian
[10] = tested on: T-47D breast
[11] = tested on: BT-549 breast
[12] = tested on: MDA-MB-435 melanoma
[13] = tested on: SW-620 colon
[14] = tested on: MCF7 breast
[15] = tested on: HCT-116 colon
[16] = tested on: HCC-2998 colon
[17] = tested on: KM12 colon
[18] = tested on: SK-OV-3 ovarian

Measured: growth

Cc1ccc(-c2noc(C)n2)cc1
inactive: [1] 90.7% | [2] 105% | [3] 101% | [4] 98.9% | [5] 118% | [6] 102% | [7] 122% | [8] 107% | [9] 108% | [10] 104% | [11] 98.6% | [12] 99% | [13] 108% | [14] 95.6% | [15] 101% | [16] 103% | [17] 116%

c1ccc(N(c2ccccc2)c2ccccc2)cc1
inactive: [1] 79.3% | [2] 100% | [3] 97.5% | [4] 104% | [5] 114% | [6] 104% | [7] 112% | [8] 110% | [9] 105% | [11] 106% | [12] 104% | [13] 103% | [14] 117% | [15] 99.6% | [16] 111% | [17] 105%

CN(C)CCCN1c2ccccc2Sc2ccc(Cl)cc21
inactive: [1] 67.9% and 105% and 62.2% | [2] 71% and 97.9% and 103% | [3] 85.6% and 93% and 94.2% | [4] 90.8% and 113% and 95.6% | [5] 83.3% and 113% and 85.9% | [18] 24.1% and 76.5% | [7] 84.2% and 112% and 83.4% | [8] 90.3% and 90.2% and 89.1% | [10] 77% and 105% and 87.2% | [11] 84.6% and 114% and 96.2% | [12] 21.3% and 129% and 55.5% | [13] 86.3% and 102% and 83.8% | [14] 37.8% and 101% and 66.6% | [15] 28.1% and 110% and 59.2% | [16] 58.9% and 107% and 91.1% | [17] 87.7% and 114% and 100%

CC(O)(CC(=O)CC(=O)c1ccccc1)c1ccccc1 (stereo not given)
inactive: [1] 110% and 103% | [2] 106% and 88.9% | [3] 106% and 102% | [4] 102% and 103% | [5] 69.9% and 118% | [18] 115% and 114% | [7] 97.6% and 99% | [8] 102% | [11] 93.4% and 95.8% | [12] 97.8% | [13] 99.9% and 107% | [14] 108% and 123% | [15] 92.3% and 92.6% | [16] 101% and 92.8% | [17] 103% and 104%

O=C(N/N=C/c1ccccc1)N/N=C/c1ccccc1
inactive: [1] 93.8% and 106% | [2] 104% and 100% | [3] 103% and 107% | [4] 109% and 105% | [5] 115% | [6] 99.9% and 106% | [7] 120% | [8] 118% and 91.7% | [9] 114% and 106% | [10] 114% and 106% | [12] 104% and 98.6% | [13] 106% and 96% | [14] 99.1% and 102% | [15] 107% | [16] 101% and 96.3% | [17] 99.8% and 102%

Cc1ccc(S(=O)(=O)Nc2nc3ccccc3nc2Nc2ccc3nsnc3c2)cc1
inactive: [1] 71.2% and 76.1% | [2] 27.5% | [3] 43.4% and 63.3% | [4] 92.1% and 87.2% | [5] 38.9% and 30.7% | [6] 66.3% and 41.9% | [7] 47.8% and 35.2% | [8] 11.4% | [11] 37% and 51.5% | [12] 36.3% and 66.4% | [13] 77.5% and 61% | [14] 50.9% and 50.5% | [15] 38.4% and 42.2% | [17] 48.7% and 44.1%

O=S1(=O)CC(Br)C(Br)C1 (stereo not given)
inactive: [1] 53.6% | [2] 85.5% and 82.5% | [3] 62.7% and 88.9% | [4] 96.4% and 108% | [5] 63.1% and 96% | [6] 90.1% and 59% | [7] 50.3% and 75.7% | [8] 91.4% and 89.7% | [10] 34.5% and 63% | [11] 77.7% and 82.9% | [12] 80.5% and 95.1% | [13] 32.1% and 29.8% | [14] 56.9% and 63.7% | [15] 18.2% and 66.8% | [16] 102% and 117% | [17] 105% and 116%

O=C1CCN(Cc2ccccc2)C(=S)N1
inactive: [1] 65.4% and 101% | [2] 94.5% and 102% | [3] 106% and 107% | [5] 100% | [18] 101% | [6] 92.4% and 91.5% | [7] 123% and 103% | [8] 114% and 81.7% | [9] 106% and 103% | [10] 113% and 103% | [11] 101% and 117% | [12] 108% and 105% | [13] 105% | [14] 119% and 86% | [15] 103% and 106% | [16] 98.8% and 99.9% | [17] 104% and 105%

O=C(c1ccc(Cl)cc1)C(NCCO)c1ccc(Cl)cc1 (stereo not given)
inactive: [1] 92.8% and 88.1% | [2] 79.3% and 113% | [3] 99.2% and 99.8% | [4] 108% and 99.5% | [5] 103% | [18] 107% and 98.2% | [7] 104% and 101% | [8] 101% and 117% | [9] 98.1% and 98% | [10] 85.4% | [11] 104% and 94.6% | [12] 97.9% and 108% | [13] 101% and 102% | [14] 103% and 97.3% | [15] 102% and 99.4% | [17] 105% and 101%

O=C1OC(Oc2ccc(Br)cc2)(c2ccccc2)c2ccccc21 (stereo not given)
inactive: [1] 75.4% | [2] 85.8% | [3] 93.9% and 93% | [4] 97.3% and 110% | [5] 92.1% | [6] 79.7% and 81.3% | [7] 87.4% and 68.8% | [8] 97.6% and 84.7% | [9] 90.8% and 76.8% | [10] 73.6% and 76.6% | [11] 88.4% and 120% | [12] 102% and 79.5% | [13] 78.6% and 66.5% | [14] 89% and 101% | [15] 65.6% and 54.6% | [16] 102% and 87.3% | [17] 87.7% and 76.3%
